The list is not random: actives were taken first. Their share in the collection is about 1.6%.
KCNQ2 inh: blocks the rat KCNQ2 potassium channel; O88943; CHO-K1 KCNQ2, FluxOR thallium flux, 20 min; hits give low values; B-score at 10 µM; 310,000 tested, 1.1% active; AID 2156;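 active = fluorescence ratio B-score at most minus 3 library SDs, with starting brightness B-score within 2 library SDs, cut at about -5.5 in these data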
KCNQ2 pot: potentiators of rat KCNQ2 potassium channel | O88943 | AID 2239 | B-score at 10 µM | CHO-K1 KCNQ2, FluxOR thallium flux fluorescence; hits give high values | 310,000 tested, 0.54% active;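 active = fluorescence ratio B-score at least 3 SD of library B-scores, with initial fluorescence B-score within 3 of them, cut at about 5.3 in these data; same plate scores as AID 2156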;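 also: B-score of peak minus minimum over baseline fluorescence ratio after K+ and Tl+ stimulus; positive B-score means potentiation of KCNQ2 with more thallium influx and brighter signal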
Kir21 confirm: confirmation of mouse Kir2.1 potassium channel inhibitors. 2,300 tested, 41% active. AID 2032. shares compounds with KCNQ2 pot. Kir2.1-expressing cells, FluxOR thallium flux fluorescence; hits give low values. Tl flux remaining, % of negative control (hits give low values), % at 10 µM;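 active = Primary-screen hit whose thallium flux fell at least 3 control SD below untreated wells in both duplicates, with normal baseline fluorescence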;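 also: 0% = blank wells without stimulus and 100% = stimulated no-compound controls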
HEK293 Tl flux: parental HEK293 activity in Kir2.1 inhibitor counter-screen. shares compounds with KCNQ2 pot. parental HEK293 cells, FluxOR thallium flux fluorescence; 0% = unstimulated blank wells. FluxOR signal as % of negative control (100 = no effect), % at 10 µM. 2,300 tested, 19% active. AID 2105;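 active = dye signal at least 3 control SD above or below untreated wells in both duplicates, raw fluorescence within 3, either direction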;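 also: percent is based on the flux ratio of peak minus minimum fluorescence over baseline F0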
CHO-K1 Tl ctr: alters thallium flux in parental CHO-K1 cells, KCNQ2 counter-screen; 1,200 tested, 43% active; shares compounds with KCNQ2 pot; AID 2282; activity increase over 3SD of controls, % at 10 µM; FluxOR thallium flux fluorescence; zero = vehicle mean+3SD, 100% = vehicle-minus-blank window;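 active = signal rise of at least 3 SD above the untreated control mean, in both duplicate wells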;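 also: counter screen of KCNQ2 potentiator hits so any rise reflects channel-independent effects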
KCNQ1 pot spec: human KCNQ1 counter-target activity of KCNQ2 potentiators. CHO KCNQ1 stable, FluxOR thallium flux fluorescence; beyond 3SD, as % of vehicle-control signal. activation over 3SD threshold, % at 10 µM. shares compounds with KCNQ2 pot. 1,200 tested, 28% active;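 active = fluorescence ratio rise of at least 3 SD of vehicle wells above their mean, in both replicate wells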;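 also: 0% = vehicle mean plus 3 SD and 100% = vehicle minus unstimulated blank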
KCNQ2 pot confirm: confirmation of rat KCNQ2 potassium channel potentiators; shares compounds with KCNQ2 pot; CHO-KCNQ2 cells, FluxOR thallium flux fluorescence; potentiation, less the hit threshold, % at 10 µM; 1,200 tested, 68% active;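 active = fluorescence ratio rising 3 SD or more over the vehicle control mean in both replicates, plus primary screen hit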;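 also: peak minus minimum thallium fluorescence divided by baseline after K/Tl stimulus; 0% = vehicle mean plus 3 SD and 100% = vehicle minus unstimulated blank difference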
Kir21 spec: selectivity of KCNQ2 potentiators: effect on mouse Kir2.1; shares compounds with KCNQ2 pot; HEK293 Kir2.1, FluxOR thallium flux fluorescence; activity over 3SD threshold, % at 10 µM; 1,200 tested, 2% active;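 active = fluorescence ratio rise of at least 3 SD above the vehicle-control mean, seen in both replicates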;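 also: 0% = vehicle mean plus 3 SD and 100% = vehicle minus no-stimulus blank window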
KCNQ2 W236L pot: rat KCNQ2 W236L mutant potentiation by KCNQ2 potentiators; shares compounds with KCNQ2 pot; CHO KCNQ2-W236L, automated patch clamp current; current increase over 3SD of negative controls (%), hits give high values, % at 25 µM; 940 tested, 10% active;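 active = current increase at least 3 SD of the untreated controls above them in both duplicate recordings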
Target sequence (O88943 whole entry W236L, looked up): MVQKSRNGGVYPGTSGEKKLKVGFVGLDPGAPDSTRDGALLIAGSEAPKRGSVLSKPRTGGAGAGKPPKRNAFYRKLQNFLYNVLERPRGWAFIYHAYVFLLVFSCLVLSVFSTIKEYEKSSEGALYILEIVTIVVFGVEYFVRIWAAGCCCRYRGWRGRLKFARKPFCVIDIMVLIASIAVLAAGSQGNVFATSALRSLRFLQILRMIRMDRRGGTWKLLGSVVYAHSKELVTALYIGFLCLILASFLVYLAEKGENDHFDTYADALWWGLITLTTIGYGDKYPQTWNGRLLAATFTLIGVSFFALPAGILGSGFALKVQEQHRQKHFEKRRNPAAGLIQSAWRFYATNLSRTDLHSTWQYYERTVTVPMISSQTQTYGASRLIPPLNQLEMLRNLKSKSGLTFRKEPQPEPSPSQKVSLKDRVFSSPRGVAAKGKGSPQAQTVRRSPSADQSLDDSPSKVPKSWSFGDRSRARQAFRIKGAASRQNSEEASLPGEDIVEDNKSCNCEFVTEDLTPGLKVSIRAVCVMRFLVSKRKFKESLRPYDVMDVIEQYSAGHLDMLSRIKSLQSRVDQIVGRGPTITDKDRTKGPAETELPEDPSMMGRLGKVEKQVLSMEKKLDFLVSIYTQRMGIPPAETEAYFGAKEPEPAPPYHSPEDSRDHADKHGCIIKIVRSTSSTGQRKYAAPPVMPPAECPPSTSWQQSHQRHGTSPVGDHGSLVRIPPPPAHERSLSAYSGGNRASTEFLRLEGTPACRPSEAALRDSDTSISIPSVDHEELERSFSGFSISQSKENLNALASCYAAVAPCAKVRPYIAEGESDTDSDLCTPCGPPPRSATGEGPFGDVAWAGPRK
The depositor's hits bear a star; i = inactive; / = no result given.

SMILES	KCNQ2 inh	KCNQ2 pot	Kir21 confirm	HEK293 Tl flux	others
COc1ccc(OP(=O)(Nc2ccccc2)Nc2ccccc2)cc1	i	/	/	/
CCn1c(O)c(C=NCc2cccs2)c(=O)[nH]c1=O	i	0.47	/	/
C=CC1CN2CCC1CC2c1[nH]c2ccccc2c1CCO (centres undefined)	i	0.09	/	/
O=[N+]([O-])NC1=NCCN1Cc1ccc(Cl)nc1	i	1.4	/	/
Cc1ccc(C(=O)N[C@@H](C)CN2C3=NC[C@@H](Cc4ccccc4)N3C[C@H]2Cc2ccc(O)cc2)cc1Br	i	/	49%*	i
CNc1cc(Cl)c2nonc2c1[N+](=O)[O-]	-9.5*	-9.5	i	54%*
CC(C)[N+]12CCC(CC1)C(C(O)(c1ccccc1)c1ccccc1)C2 (centres undefined)	i	1.7	/	/
CCOC(=O)C1(c2ccccc2)CCN(CC(=O)Nc2cccc3ccccc23)CC1	i	/	/	/
Cc1nc2ccccc2c(=O)n1-c1ccc(Br)cn1	i	/	/	/
CC1=C2[C@@H]3OC(=O)[C@H](C)C3CC[C@@]2(C)C=CC1=O (some centres undefined)	i	0.34	/	/
Cc1ccc(CN2CCN(Cc3ccccc3F)CC2)cc1	i	0.52	42%*	i
CC1(C)C[C@H]2C=C(C=O)[C@]3(C=O)C[C@]3(C)[C@H]2C1	-6*	-6	42%*	71%*
Cc1cccc(CN2CCN(Cc3ccc(Cl)cc3)CC2)c1	i	/	24%*	i
[O-]c1ccccc1-[n+]1c(-c2ccccc2)cc(-c2ccccc2)cc1-c1ccccc1	i	/	25%*	i
CCOc1cc2c(cc1OCC)-n1cccc1C(c1cc(OC)ccc1F)NC2 (centres undefined)	i	/	/	/
O=C1C(=O)c2cccc3cccc1c23	i	/	/	/
O=c1[nH]sc2cc(F)ccc12	i	6.9*	/	/	CHO-K1 Tl ctr=-7;KCNQ1 pot spec=-16;KCNQ2 pot confirm=0.2*;Kir21 spec=-56;KCNQ2 W236L pot=56%*
CN1C2CCC1CC(=NO)C2	i	0.09	/	/
O=C(c1ccc(-c2ccccc2)cc1)C1CCCN(Cc2ccn[nH]2)C1 (centres undefined)	i	1.5	/	/
CCOc1ccccc1C1SCC(=O)Nc2c1c(=O)[nH]n2C(CC)CC (centres undefined)	i	0.02	/	/
O=P(O)(Oc1ccccc1)OC(c1ccccc1)C(F)(F)C(F)(F)F (centres undefined)	i	0.47	/	/
CCOC(=O)C1(c2ccccc2)CCN(CC(=O)Nc2ccc(C)cc2)CC1	i	/	/	/
CC(NCc1ccc(Cl)cc1Cl)C(O)c1ccccc1 (centres undefined)	i	/	16%*	i
CC12CN3C(O)C(C)(C1)CC(C)(C2)C3O (centres undefined)	i	0.87	/	/
O=C1NC(=O)C2(Cc3ccccc3N3CCCC32)C(=O)N1c1cccc(Cl)c1 (centres undefined)	i	/	/	/
SMILES	KCNQ2 inh	KCNQ2 pot	Kir21 confirm	HEK293 Tl flux	others
CCC(C)C(=O)N[C@@H](c1ccccc1)[C@@H](O)C(=O)O[C@H]1C[C@@]2(O)[C@@H](OC(=O)c3ccccc3)C3[C@](C)(C(=O)[C@H](OC(C)=O)C(=C1C)C2(C)C)[C@@H](O)C[C@H]1OC[C@@]31OC(C)=O (some centres undefined)	i	/	/	/
CCCCCn1c(=O)c(C(=O)NCCc2ccccc2)c(O)c2ccccc21	i	/	/	/
Cc1ccc(C[n+]2c(-c3ccc(C)cc3)cc(-c3ccc(C)cc3)cc2-c2ccc(C)cc2)cc1	i	/	12%*	i
COc1ccc(C(=O)O/N=C(/C(N)=O)P(=O)(OC(C)C)OC(C)C)cc1	i	6.4*	i	i	CHO-K1 Tl ctr=-7;KCNQ1 pot spec=4.2*;KCNQ2 pot confirm=27*;Kir21 spec=-51;KCNQ2 W236L pot=i
COc1ccc(CN2CCCC(C(=O)c3cccc(Cl)c3)C2)cc1 (centres undefined)	i	/	24%*	i
CN1CCC(O)(c2cccs2)C(C(=O)c2cccs2)C1 (centres undefined)	i	/	/	/
COc1ccc(-n2c(/C=C/c3ccc4c(c3)OCO4)nc3ccccc3c2=O)cc1	i	/	/	/
CCCCCSc1cc(OC)c(CCN(C)C)cc1OC	i	0.11	45%*	i
CCN1CCN(Cc2ccc(C)cc2)CC1	i	1.3	/	/
COc1ccc(-c2csc(NC(=O)COC(=O)Cc3ccccc3)n2)cc1OC	i	1.1	/	/
Cc1cc(C)n(CCOC(=O)C2C(C=C(Cl)Cl)C2(C)C)n1 (centres undefined)	i	/	43%*	i
Cc1cc(OCC(=O)NCc2ccncc2)c2c3c(c(=O)oc2c1)CCCC3	i	/	/	/
CCOc1ccc(-c2cc(C)[n+](CCN3CCOCC3)c(-c3ccc(OCC)cc3)c2)cc1	i	/	/	/
Cc1c2cnn(CC(=O)N3CCC4(CC3)OCCO4)c(=O)c2c(C)n1Cc1ccc(F)cc1	i	2.2	/	/
Cc1ccc(C(=O)N[C@@H](C)CN2C3=NC[C@H](Cc4ccccc4)N3C[C@H]2Cc2ccc(O)cc2)cc1Br	i	/	/	/
COC(=O)c1c2[n+](cc3cc(OC)c(OC)cc13)CCc1cc(OC)c(OC)cc1-2	i	/	/	/
CC/C(=C\C=C\[C@@H]1C=C[C@@H]2CCC[C@H]2[C@@H]1C(=O)c1ccc[nH]1)[C@@H]1O[C@@H]([C@@H](C)C(=O)O)CC[C@@H]1C	i	28*	/	/	CHO-K1 Tl ctr=-14;KCNQ1 pot spec=-19;KCNQ2 pot confirm=74*;Kir21 spec=-48;KCNQ2 W236L pot=i
CN1CCN(Cc2cc3c(cc2[N+](=O)[O-])OCO3)CC1	i	0.06	/	/
O=P(Oc1ccccc1)(Oc1ccccc1)C(O)c1ccccc1 (centres undefined)	i	/	/	/
O=C(Cn1ncn2c(cc3cc(F)ccc32)c1=O)N1CCC2(CC1)OCCO2	i	1.2	/	/
Cn1cc(C(O)CN2CCCCC2)c2ccccc21 (centres undefined)	i	0.68	/	/
COc1cccc(NP(=O)(Oc2ccccc2)Oc2ccccc2)c1	i	/	/	/
O=C1Nc2ccccc2/C1=C/c1cnc[nH]1	i	1.4	/	/
Cc1cc(N2CCNCC2)nc2ccccc12	i	1.2	/	/
CC(=O)N1N=C(c2c(O)n(C)c(=O)n(C)c2=O)CC1c1ccccc1 (centres undefined)	i	0.22	/	/
SMILES	KCNQ2 inh	KCNQ2 pot	Kir21 confirm	HEK293 Tl flux	others
c1ccc(CNc2c3c(nc4ccccc24)CCC3)cc1	i	0.24	i	i
Fc1ccc(C(OCCN2CCCC2)c2ccc(Br)cc2)cc1 (centres undefined)	i	/	45%*	i
CN(C)C(=O)Oc1ccc2c(c1)O/C(=C\c1cccc(Cl)c1)C2=O	i	0.05	/	/
CCCCCSc1cc(OC)c(CCN)cc1OC	i	/	46%*	i
O=P(Oc1ccccc1)(Oc1ccccc1)c1ccccc1	i	/	60%*	i
O=C1NC(=S)NC(=O)C1=Cc1ccc(Br)s1	i	/	/	/
CN1C(C(=O)N2CCC3(CC2)OCCO3)=CC(c2ccc(F)cc2)=NS1(=O)=O	i	1.6	/	/

Assay outcomes as filed in PubChem BioAssay.
